Where “and” joins values, the source holds several entries; their conditions need not be identical. Equal entries are not always repeated. Records with an inconclusive call do not appear. More than one record can exist for a structure, and the calls need not agree. Calls of active or inactive are those of the source. Calls come from the whole dose curve; as a rule, active = well fitted curve in the direction sought with a large enough effect in the repeat runs; inconclusive = weak or mixed curves; inactive = no such curve, though single readings can be large; an effect the other way counts as inactive or inconclusive.
Assays:
[1] = A CellTox Green Cytotoxicity Assay to monitor cytotoxicity in HEK293 cells - 40 hour (AID 1224871); note: nearly all actives have a fitted effect of over 45% in size; note: potency is the fitted concentration of half-maximal effect
In short: (§1)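 HEK293 cells premixed with CellTox Green dye were seeded at 600 cells/well and left 5 h at 37 C/5% CO2 before pin transfer of 23 nL compound in DMSO. Fluorescence from dye bound to dead-cell DNA was read during 40 h treatment.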

[2] = qHTS RealTime-Glo MT Cell Viability Assay in HEK293 cells - 16 hour (AID 1224872); note: nearly all actives have a fitted effect of over 50% in size; note: potency is the fitted concentration of half-maximal effect
In short: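 Viability tracked continuously by luminescence as live cells reduce a prosubstrate for NanoLuc; HEK293 cells preincubated 5 h, compound-treated at 37 C, and read at 0, 8, 16, 24, 32 and 40 h.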

[3] = qHTS RealTime-Glo MT Cell Viability Assay in HepG2 cells - 8 hour (AID 1224873); note: nearly all actives have a fitted effect of over 55% in size
In short: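 HepG2 cells (600/well) mixed with RealTime-Glo MT reagent, settled 5 h at 37 C/5% CO2 before compound addition. Nonlytic NanoLuc luminescence from viable-cell prosubstrate reduction read repeatedly during 40 h treatment at 37 C.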

[4] = qHTS RealTime-Glo MT Cell Viability Assay in HEK293 cells - 40 hour (AID 1224874); conditions: RealTime-Glo luminescence; max response: stronger effect = lower value; note: nearly all actives have a fitted effect of over 50% in size; note: potency is the fitted concentration of half-maximal effect
In short: (§2)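 HEK293 cells mixed with RealTime-Glo reagents (NanoLuc plus cell-permeant prosubstrate) at 600 cells/well, preincubated 5 h at 37 C/5% CO2, then given 23 nL compound in DMSO. Nonlytic luminescence from viable cells was read at 0, 8, 16, 24, 32 and 40 h.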

[5] = A CellTox Green Cytotoxicity Assay to monitor cytotoxicity in HEK293 cells - 24 hour (AID 1224875); note: series mostly up to about 77 µM; nearly all actives have a fitted effect of over 45% in size
In short: as §1

[6] = A CellTox Green Cytotoxicity Assay to monitor cytotoxicity in HepG2 cells - 16 hour (AID 1224876); note: nearly all actives have a fitted effect of over 45% in size; note: potency is the fitted concentration of half-maximal effect
In short: (§3)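 HepG2 cells were seeded together with the CellTox Green dye at 600 cells/well, left 5 h at 37 C/5% CO2, then given compounds in DMSO. Fluorescence from dye bound to dead-cell DNA was read repeatedly over 40 h of treatment at 37 C.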

[7] = qHTS RealTime-Glo MT Cell Viability Assay in HepG2 cells - 32 hour (AID 1224877); note: nearly all actives have a fitted effect of over 55% in size
In short: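 Viability was tracked continuously by NanoLuc luminescence from prosubstrate reduced by living HepG2 cells, at successive time points over 40 h of compound exposure. Cells with reagent were preincubated 5 h at 37 °C before compound addition.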

[8] = A CellTox Green Cytotoxicity Assay to monitor cytotoxicity in HepG2 cells - 24 hour (AID 1224878); note: nearly all actives have a fitted effect of over 45% in size; note: potency is the fitted concentration of half-maximal effect
In short: as §3

[9] = A CellTox Green Cytotoxicity Assay to monitor cytotoxicity in HepG2 cells - 40 hour (AID 1224879); note: nearly all actives have a fitted effect of over 40% in size; note: potency is the fitted concentration of half-maximal effect
In short: as §3

[10] = qHTS RealTime-Glo MT Cell Viability Assay in HEK293 cells - 0 hour (AID 1224880)
In short: as §2
% is set by controls: 0 for no effect and ±100 for the full control effect.

O=[N+]([O-])c1cc(C(F)(F)F)ccc1Cl
inactive: Potency [1] | Potency [2] | Potency [3] | max response [4] -1.22% and -0.472% | Potency [5] | Potency [6] | Potency [7] | Potency [8] | Potency [9] | Potency [10]

CC(=O)OCCC(C)C
inactive: Potency [1] | Potency [2] | Potency [3] | max response [4] 3.8% and 7.54% | Potency [5] | Potency [6] | Potency [7] | Potency [8] | Potency [9] | Potency [10]

O=C(c1ccccc1)c1ccc(O)c(O)c1O
inactive: Potency [1] | Potency [2] | Potency [3] | max response [4] -18.4% | Potency [5] | Potency [6] | Potency [7] | Potency [8] | Potency [9] | Potency [10]

CCCCCCCCO
inactive: Potency [1] | Potency [2] | Potency [3] | max response [4] 2.5% and 9.18% | Potency [5] | Potency [6] | Potency [7] | Potency [8] | Potency [9] | Potency [10]

COCN(COC)c1nc(N(COC)COC)nc(N(COC)COC)n1
inactive: Potency [1] | Potency [2] | Potency [3] | max response [4] -2.02% and -0.0674% | Potency [5] | Potency [6] | Potency [7] | Potency [8] | Potency [9] | Potency [10]

CCCCCNCCCCC
inactive: Potency [1] | Potency [2] | Potency [3] | max response [4] 4.14% and 0.383% | Potency [5] | Potency [6] | Potency [7] | Potency [8] | Potency [9] | Potency [10]

Cc1ccc(C(C)C)cc1
inactive: Potency [1] | Potency [2] | Potency [3] | max response [4] 2.75% and 28.4% | Potency [5] | Potency [6] | Potency [7] | Potency [8] | Potency [9] | Potency [10]

COc1cc(NC(=O)CC(C)=O)c(OC)cc1Cl
inactive and 21.9 µM (active): Potency [2]
inactive: Potency [1] | Potency [3] | max response [4] -13.4% | Potency [5] | Potency [6] | Potency [7] | Potency [8] | Potency [9] | Potency [10]
active: Potency [4] 12.3 µM

COC(=O)CCCCC(=O)OC
inactive: Potency [1] | Potency [2] | Potency [3] | max response [4] 6.2% and 1.04% | Potency [5] | Potency [6] | Potency [7] | Potency [8] | Potency [9] | Potency [10]

CCCOCC(C)O (stereo not drawn)
inactive: Potency [1] | Potency [2] | Potency [3] | max response [4] 6.7% and -0.928% | Potency [5] | Potency [6] | Potency [7] | Potency [8] | Potency [9] | Potency [10]

OCC(CO)(CO)CO
inactive: Potency [1] | Potency [2] | Potency [3] | max response [4] 2.43% and 2.9% | Potency [5] | Potency [6] | Potency [7] | Potency [8] | Potency [9] | Potency [10]

CC(=O)c1nccs1
inactive: Potency [1] | Potency [2] | Potency [3] | max response [4] 1.39% and 3.29% | Potency [5] | Potency [6] | Potency [7] | Potency [8] | Potency [9] | Potency [10]

CS(=O)(=O)c1ccc(Cl)cc1
inactive and 38.9 µM (active): Potency [6]
inactive: Potency [1] | Potency [2] | Potency [3] | max response [4] -0.177% and 6.75% | Potency [5] | Potency [7] | Potency [8] | Potency [9] | Potency [10]

C=C1C[C@]23C[C@@]1(O)CC[C@H]2[C@@]12C=C[C@H](O)[C@@](C)(C(=O)O1)[C@H]2[C@@H]3C(=O)O
inactive: Potency [1] | Potency [2] | Potency [3] | max response [4] 3.96% and 1.17% | Potency [5] | Potency [6] | Potency [7] | Potency [8] | Potency [9] | Potency [10]

NC(=O)c1ncn([C@@H]2O[C@H](CO)[C@@H](O)[C@H]2O)n1
inactive: Potency [1] | Potency [2] | Potency [3] | max response [4] 2.04% | Potency [5] | Potency [6] | Potency [7] | Potency [8] | Potency [9] | Potency [10]

C=CC(C)(C)C
inactive: Potency [1] | Potency [2] | Potency [3] | max response [4] 1.9% and -10.6% | Potency [5] | Potency [6] | Potency [7] | Potency [8] | Potency [9] | Potency [10]

OCC(O)CS (stereo not drawn)
inactive: Potency [1] | Potency [2] | Potency [3] | max response [4] 14.9% and 3.08% | Potency [5] | Potency [6] | Potency [7] | Potency [8] | Potency [9] | Potency [10]

Cc1ccc(Cl)cc1
inactive: Potency [1] | Potency [2] | Potency [3] | max response [4] 3.18% and 19.9% | Potency [5] | Potency [6] | Potency [7] | Potency [8] | Potency [9] | Potency [10]

O=C(O)Cc1c[nH]c2ccccc12
inactive: Potency [1] | Potency [2] | Potency [3] | max response [4] 12.4% and 16.9% | Potency [5] | Potency [6] | Potency [7] | Potency [8] | Potency [9] | Potency [10]

Cc1ccccc1Cl
inactive: Potency [1] | Potency [2] | Potency [3] | max response [4] 1.86% | Potency [5] | Potency [6] | Potency [7] | Potency [8] | Potency [9] | Potency [10]

C=CC(=O)NCOCCCC
inactive: Potency [1] | Potency [2] | Potency [3] | max response [4] 1.11% and 4.5% | Potency [5] | Potency [6] | Potency [7] | Potency [8] | Potency [9] | Potency [10]

C=C(CC(=O)O)C(=O)O
inactive: Potency [1] | Potency [2] | Potency [3] | max response [4] 2.09% and -0.881% | Potency [5] | Potency [6] | Potency [7] | Potency [8] | Potency [9] | Potency [10]

Nc1nc(N)c2nc(-c3ccccc3)c(N)nc2n1
54.9 µM (active) and inactive: Potency [8]
inactive: Potency [1] | Potency [2] | Potency [3] | max response [4] -27.6% | Potency [5] | Potency [6] | Potency [7] | Potency [10]
active: Potency [4] 24.8 µM and 19.5 µM | Potency [9] 49.5 µM and 49 µM

CN1Cc2c(N)cccc2C(c2ccccc2)C1 (stereo not drawn)
inactive: Potency [1] | Potency [2] | Potency [3] | max response [4] -23.8% and -3.82% | Potency [5] | Potency [6] | Potency [7] | Potency [8] | Potency [9] | Potency [10]

NC(=O)NC(N)=O
inactive: Potency [1] | Potency [2] | Potency [3] | max response [4] 1.11% and 4.69% | Potency [5] | Potency [6] | Potency [7] | Potency [8] | Potency [9] | Potency [10]

N[C@@H](Cc1cc(I)c(Oc2ccc(O)c(I)c2)c(I)c1)C(=O)O
inactive: Potency [1] | Potency [2] | Potency [3] | max response [4] -20.1% and -17.6% | Potency [5] | Potency [6] | Potency [7] | Potency [8] | Potency [9]

CC/C(C)=N/O
inactive: Potency [1] | Potency [2] | Potency [3] | max response [4] 0.953% and 3.11% | Potency [5] | Potency [6] | Potency [7] | Potency [8] | Potency [9] | Potency [10]

CCn1cc(C(=O)O)c(=O)c2cc3c(cc21)OCO3
inactive: Potency [1] | Potency [2] | Potency [3] | max response [4] 10.2% and 3.68% | Potency [5] | Potency [6] | Potency [7] | Potency [8] | Potency [9] | Potency [10]

CC/C=C(\C(=O)N[C@@H]1C(=O)N2C(C(=O)OCOC(=O)C(C)(C)C)=C(COC(N)=O)CS[C@H]12)c1csc(N)n1
inactive: Potency [1] | Potency [2] | Potency [3] | max response [4] 11.8% and 8.9% | Potency [5] | Potency [6] | Potency [7] | Potency [8] | Potency [9] | Potency [10]

CCc1cccc(CC)c1N
inactive: Potency [1] | Potency [2] | Potency [3] | max response [4] 1.74% and 8.01% | Potency [5] | Potency [6] | Potency [7] | Potency [8] | Potency [9] | Potency [10]

Cc1cc(C)cc(O)c1
inactive: Potency [1] | Potency [2] | Potency [3] | max response [4] 6.28% and 8.82% | Potency [5] | Potency [6] | Potency [7] | Potency [8] | Potency [9] | Potency [10]

Cc1cc(C)c(O)c(C)c1
inactive: Potency [1] | Potency [2] | Potency [3] | max response [4] 3.39% and -0.795% | Potency [5] | Potency [6] | Potency [7] | Potency [8] | Potency [9] | Potency [10]

CC(=O)OC(C)(C)C1CC=C(C)CC1 (stereo not drawn)
inactive: Potency [1] | Potency [2] | Potency [3] | max response [4] 3.8% and -15.5% | Potency [5] | Potency [6] | Potency [7] | Potency [8] | Potency [9] | Potency [10]

NCCNCCNCCN
inactive: Potency [1] | Potency [2] | Potency [3] | max response [4] 2.02% and 3.6% | Potency [5] | Potency [6] | Potency [7] | Potency [8] | Potency [9] | Potency [10]

CC(C)(C)NC[C@H](O)COc1nsnc1N1CCOCC1
inactive and 3.38 µM (active): Potency [1]
inactive: Potency [2] | Potency [3] | max response [4] -0.31% and -1.2% | Potency [5] | Potency [6] | Potency [7] | Potency [8] | Potency [9] | Potency [10]

NC1CCCCC1N (stereo not drawn)
inactive: Potency [1] | Potency [2] | Potency [3] | max response [4] -12.3% and -1.05% | Potency [5] | Potency [6] | Potency [7] | Potency [8] | Potency [9] | Potency [10]

C1CCCNCC1
inactive: Potency [1] | Potency [2] | Potency [3] | max response [4] 6.44% and 0.666% | Potency [5] | Potency [6] | Potency [7] | Potency [8] | Potency [9] | Potency [10]

COc1ccc(N)c(OC)c1
inactive: Potency [1] | Potency [2] | Potency [3] | max response [4] -8.13% and -8.26% | Potency [5] | Potency [6] | Potency [7] | Potency [8] | Potency [9] | Potency [10]

CCCN(CCC)C(=O)SCC
inactive: Potency [1] | Potency [2] | Potency [3] | max response [4] 1.3% and 0.597% | Potency [6] | Potency [7] | Potency [8] | Potency [9] | Potency [10]

O=c1c(O)c(-c2ccc(O)c(O)c2)oc2cc(O)cc(O)c12
inactive: Potency [1] | Potency [2] | Potency [3] | max response [4] -22.5% | Potency [6] | Potency [7] | Potency [8] | Potency [9]

From PubChem BioAssay (Tox21)
